From PubChem BioAssay AID1159580 (chemical genetic matrix, 2015)
Hit rate of the full screen: of about 5,500 compounds, about 2,000 (36%) were called active. Another 18% or so got no clear call; they are omitted. Rule as the data show it: active = normalized growth mostly below about 0.91 (no sharp cut-off); inconclusive = no clear call, values can overlap the other calls; inactive = mostly above about 0.92. This is one part of the list.

Assay: chemical genetic growth profiling, strain panel (AID 1159580);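 also: tested at 20 µM; growth read once vehicle control cultures reached saturation at 30 °C; 1 = growth at the plate median or of vehicle wells; lower values mean less growth of the strain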
Conditions: S. cerevisiae deletion strains, growth OD

Measured: normalized growth

CC(=O)Oc1cc2c(c(C)c1OC(C)=O)CC1OC13C2(C)CCC1(C)C2CC(C)(C(=O)O)CCC2(C)CCC13C (configuration not stated)
inactive: locus YAL021C, strain ccr4, hits give low values 0.988 | locus YAL026C, strain drs2, hits give low values 1.04 | locus YAL030W, strain snc1, hits give low values 1.01 | locus YBL061C, strain skt5, hits give low values 1.04 | locus YBR009C, strain hhf1, hits give low values 1 | locus YBR021W, strain FUR4, hits give low values 0.99 | locus YBR023C, strain chs3, hits give low values 1.01 | locus YBR171W, strain sec66, hits give low values 1.02 | locus YBR229C, strain ROT2, hits give low values 1.01 | locus YBR231C, strain swc5, hits give low values 1.04 | locus YBR279W, strain paf1, hits give low values 1.02 | locus YCL011C, strain gbp2, hits give low values 1.01 | locus YCL016C, strain dcc1, hits give low values 1 | locus YCL029C, strain bik1, hits give low values 1.03 | locus YCL069W, strain vba3, hits give low values 1.03 | locus YCR088W, strain abp1, hits give low values 1.01 | locus YDL005C, strain med2, hits give low values 1.02 | locus YDL035C, strain GPR1, hits give low values 0.993 | locus YDL040C, strain nat1, hits give low values 1.02 | locus YDL074C, strain BRE1, hits give low values 1.02 | locus YDL101C, strain DUN1, hits give low values 1.01 | locus YDL185W, strain tfp1, hits give low values 1.04 | locus YDL192W, strain arf1, hits give low values 1.02 | locus YDR001C, strain nth1, hits give low values 1.01 | locus YDR069C, strain doa4, hits give low values 1.01 | locus YDR101C, strain arx1, hits give low values 1.03 | locus YDR137W, strain rgp1, hits give low values 1.02 | locus YDR159W, strain sac3, hits give low values 1.05 | locus YDR162C, strain NBP2, hits give low values 1 | locus YDR195W, strain ref2 1.02 | locus YDR297W, strain sur2, hits give low values 1.02 | locus YDR318W, strain mcm21, hits give low values 1.02 | locus YDR334W, strain swr1, hits give low values 1.01 | locus YDR335W, strain msn5, hits give low values 1.02 | locus YDR388W, hits give low values 1.02 | locus YDR392W, strain spt3, hits give low values 0.919 | locus YDR502C, strain sam2, hits give low values 1.01 | locus YEL003W, strain gim4, hits give low values 1.01 | locus YEL037C, strain rad23, hits give low values 1.01 | locus YEL061C, strain CIN8 (second series), hits give low values 1.02 | locus YEL061C, strain CIN8, hits give low values 1.01 | locus YER015W, strain faa2, hits give low values 1.02 | locus YER016W, strain bim1, hits give low values 1.02 | locus YER110C, hits give low values 1.03 | locus YER111C, strain swi4, hits give low values 1 | locus YER155C, strain BEM2 (second series), hits give low values 1.01 | locus YER155C, strain BEM2, hits give low values 0.99 | locus YER167W, strain BCK2, hits give low values 1.01 | locus YFR010W, strain ubp6, hits give low values 1.03 | locus YGL078C, strain dbp3, hits give low values 0.99 | locus YGL086W, strain mad1, hits give low values 1.02 | locus YGL167C, strain pmr1, hits give low values 1 | locus YGL173C, strain kem1, hits give low values 1.02 | locus YGL227W, strain vid30, hits give low values 1.02 | locus YGL240W, strain doc1, hits give low values 1.02 | locus YGL248W, strain PDE1, hits give low values 0.999 | locus YGL253W, strain hxk2, hits give low values 1.03 | locus YGR135W, strain pre9, hits give low values 1.03 | locus YGR252W, strain gcn5, hits give low values 0.989 | locus YHR013C, strain ard1, hits give low values 1.01 | locus YHR027C, strain rpn1, hits give low values 1.01 | locus YHR030C, strain SLT2, hits give low values 1.02 | locus YHR079C, strain IRE1 (second series), hits give low values 1.04 | locus YHR094C, strain hxt1, hits give low values 1.04 | locus YHR129C, strain ARP1, hits give low values 1.01 | locus YHR142W, strain chs7, hits give low values 1.01 | locus YHR200W, strain rpn10, hits give low values 1.04 | locus YIL066C, strain RNR3, hits give low values 0.998 | locus YIL073C, strain SPO22, hits give low values 1.02 | locus YIL125W, strain kgd1, hits give low values 1.01 | locus YIR030C, strain dcg1, hits give low values 1.04 | locus YJL092W, strain hpr5, hits give low values 1.02 | locus YJL095W, strain BCK1 (second series), hits give low values 1.03 | locus YJL095W, strain BCK1, hits give low values 0.998 | locus YJL115W, strain asf1, hits give low values 1.01 | locus YJL129C, strain trk1, hits give low values 1.02 | locus YJL134W, strain LCB3, hits give low values 1.01 | locus YJL154C, strain vps35, hits give low values 1.01 | locus YJL164C, strain tpk1, hits give low values 0.989 | locus YJL166W, strain qcr8, hits give low values 1.01 | locus YJL168C, strain set2, hits give low values 1.03 | locus YJL187C, strain SWE1 (second series), hits give low values 0.992 | locus YJR043C, strain POL32, hits give low values 1 | locus YKL009W, strain mrt4, hits give low values 0.927 | locus YKL068W, hits give low values 1.03 | locus YKL085W, strain MDH1 (second series), hits give low values 1 | locus YKL085W, strain MDH1, hits give low values 1 | locus YKL160W, strain elf1, hits give low values 1 | locus YKL190W, strain CNB1, hits give low values 1 | locus YKR001C, strain vps1, hits give low values 0.993 | locus YKR026C, strain gcn3, hits give low values 1.02 | locus YKR091W, strain srl3, hits give low values 1.01 | locus YLL001W, strain dnm1, hits give low values 1.03 | locus YLL026W, hits give low values 1.01 | locus YLL041C, strain sdh2, hits give low values 1.01 | locus YLR027C, strain aat2, hits give low values 1.01 | locus YLR039C, strain RIC1, hits give low values 0.893 | locus YLR058C, strain SHM2, hits give low values 1 | locus YLR102C, strain apc9, hits give low values 1.03 | locus YLR221C, strain rsa3, hits give low values 1.03 | locus YLR258W, strain gsy2, hits give low values 1.02 | locus YLR262C, strain YPT6 (second series), hits give low values 1.02 | locus YLR262C, strain YPT6, hits give low values 0.853 | locus YLR268W, strain sec22, hits give low values 1.04 | locus YLR320W, strain mms22, hits give low values 1.03 | locus YLR330W, strain CHS5, hits give low values 1.01 | locus YLR342W, strain FKS1 (second series), hits give low values 1 | locus YLR342W, strain FKS1, hits give low values 1.02 | locus YLR357W, strain rsc2, hits give low values 1.01 | locus YLR370C, strain arc18, hits give low values 1.01 | locus YLR371W, strain rom2, hits give low values 1.05 | locus YLR384C, strain iki3, hits give low values 1 | locus YLR418C, strain cdc73, hits give low values 1 | locus YML016C, strain PPZ1, hits give low values 1.01 | locus YML032C, strain rad52, hits give low values 1.03 | locus YML120C, strain ndi1, hits give low values 1.02 | locus YML124C, strain tub3, hits give low values 1.02 | locus YMR058W, strain fet3, hits give low values 1.03 | locus YMR078C, strain ctf18, hits give low values 1.04 | locus YMR125W, strain sto1, hits give low values 0.985 | locus YMR129W, hits give low values 1.01 | locus YMR205C, strain PFK2, hits give low values 0.988 | locus YMR223W, strain ubp8, hits give low values 1.05 | locus YMR231W, strain pep5, hits give low values 1.01 | locus YMR263W, strain SAP30, hits give low values 1.01 | locus YMR307W, strain GAS1, hits give low values 0.949 | locus YNL067W, strain RPL9B, hits give low values 1 | locus YNL071W, strain lat1, hits give low values 1.01 | locus YNL153C, strain GIM3, hits give low values 1 | locus YNL209W, strain ssb2, hits give low values 0.994 | locus YNL233W, strain BNI4, hits give low values 1.02 | locus YNL248C, strain rpa49, hits give low values 1.06 | locus YNL250W, strain rad50, hits give low values 1.02 | locus YNL271C, strain bni1, hits give low values 1.03 | locus YNL298W, strain CLA4, hits give low values 0.994 | locus YNL307C, strain MCK1, hits give low values 1.03 | locus YNL322C, strain KRE1 (second series), hits give low values 0.994 | locus YNR049C, strain mso1, hits give low values 1.04 | locus YNR052C, strain pop2, hits give low values 1.01 | locus YOL006C, strain TOP1, hits give low values 0.964 | locus YOL012C, strain htz1 1.11 | locus YOL147C, strain pex11, hits give low values 1.04 | locus YOR001W, strain rrp6, hits give low values 1.02 | locus YOR061W, strain CKA2, hits give low values 1.02 | locus YOR069W, strain VPS5, hits give low values 1.01 | locus YOR070C, strain gyp1, hits give low values 1.04 | locus YOR080W, strain dia2, hits give low values 1.02 | locus YOR083W, strain WHI5, hits give low values 1.01 | locus YOR106W, strain vam3, hits give low values 1.01 | locus YOR136W, strain idh2, hits give low values 1.02 | locus YOR144C, strain elg1, hits give low values 1.03 | locus YOR184W, strain ser1, hits give low values 0.994 | locus YOR265W, strain rbl2, hits give low values 1.01 | locus YOR270C, strain vph1, hits give low values 1.05 | locus YOR290C, strain snf2, hits give low values 0.994 | locus YOR316C, strain cot1, hits give low values 1.03 | locus YPL051W, strain arl3, hits give low values 1.02 | locus YPL055C, strain LGE1, hits give low values 1.01 | locus YPL078C, strain atp4, hits give low values 0.99 | locus YPL106C, strain sse1, hits give low values 1.03 | locus YPL240C, strain hsp82, hits give low values 1.01 | locus YPL241C, strain CIN2, hits give low values 1 | locus YPR119W, strain clb2, hits give low values 1.02 | locus YPR141C, strain kar3, hits give low values 1.02 | locus YPR163C, strain tif3, hits give low values 1.04 | locus YPR167C, strain met16, hits give low values 1.02 | strain wtn01, hits give low values 1.01
